The structures appear in SMILES notation. In all, about 340,000 compounds went through this assay and about 6,900 (2%) were called active. Cut-off read from the data, not from the text of the source: active = inhibition above about 30%; inactive = below that, where a call was filed. Only a selection was taken, and actives are over-represented in it overall.

Chain of D(2) dopamine receptor (Homo sapiens) (P14416 whole entry, looked up): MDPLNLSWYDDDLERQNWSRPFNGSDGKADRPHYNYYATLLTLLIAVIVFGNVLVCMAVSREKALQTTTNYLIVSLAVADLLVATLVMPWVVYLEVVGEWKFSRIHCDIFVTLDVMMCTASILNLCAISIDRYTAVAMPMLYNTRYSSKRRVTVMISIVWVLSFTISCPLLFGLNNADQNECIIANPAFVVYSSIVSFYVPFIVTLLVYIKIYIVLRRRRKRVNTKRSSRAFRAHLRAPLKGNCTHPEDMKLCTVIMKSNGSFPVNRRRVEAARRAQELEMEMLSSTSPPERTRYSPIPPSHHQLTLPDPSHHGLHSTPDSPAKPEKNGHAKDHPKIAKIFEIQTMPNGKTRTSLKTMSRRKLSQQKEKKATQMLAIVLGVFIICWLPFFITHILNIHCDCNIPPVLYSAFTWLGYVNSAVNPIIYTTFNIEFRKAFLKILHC

This test addresses D(2) dopamine receptor (Homo sapiens) (UniProt P14416). The experiment in a line: HTS Assay for Allosteric Antagonists of the Human D2 Dopamine Receptor: Primary Screen for Antagonists. Note: 0% is about no effect. Conditions: HEK293 TREx D2 cells, calcium flux, dopamine EC80; at 10 µM; stronger effect = higher value. Summed up: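 Calcium flux kinetic readout in an inducible HEK293 TREx D2 line plated overnight at 30 C. After 180 s compound exposure, an EC80 dopamine challenge follows with another 180 s kinetic read to detect antagonism.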
For orientation: Calcium assays in cells follow changes in intracellular calcium, usually with a dye or a luminescent sensor.
The term inhibition denotes the relative decrease from the control value, in per cent. With `Cc1ccc(C)c(NC(=O)C(c2ccccc2)N2CCN(CC(=O)NC3CC3)CC2)c1` (configuration not stated), the inhibition was 5.16% (inactive).

As to `O=C(Nc1cccc(-c2nnc(-c3ccccc3)o2)c1)C1CCCO1` (configuration not stated), the inhibition was 63% (active).

As for `CCc1nnc(NC(=O)CCCSc2nc3ccccc3[nH]2)s1`, the inhibition was -10.6% (inactive).

For the compound `Cc1oc(-c2ccccc2F)nc1CS(=O)CC(=O)NCCN1CCCCC1C` (configuration not stated), the inhibition was -10.8% (inactive).

For `Cc1cccc(C)c1OCC(O)CN1CCCCC1` (configuration not stated), the inhibition is 13.3% (inactive).

In the case of `CC(=O)NCC(O)c1ccc([N+](=O)[O-])cc1` (configuration not stated), the inhibition is 12.7% (inactive).

Turning to `COc1ccccc1N1CCN(CCCCOc2ccc(F)cc2)CC1`, the inhibition is 1.05% (inactive).

Take `CCC(C)CCN1CCN=C1N(C)C` (configuration not stated): the inhibition is -4.14% (inactive).

For `O=C(C(c1ccccc1)c1ccccc1)N1CCN(CC(O)COc2ccccc2)CC1` (configuration not stated), the inhibition was 19.3% (inactive).

Consider `Cc1ccc(F)cc1NC(=O)CSCc1c(C)noc1C`, for which the inhibition is 13.7% (inactive).

Regarding `C/C(=N/NC(=O)CC(=O)N/N=C(\C)c1ccc([N+](=O)[O-])cc1)c1ccc([N+](=O)[O-])cc1`, the inhibition was -6.92% (inactive).

Turning to `CCOC(=O)c1cc2sccc2n1Cc1ccc(C#N)cc1`, the inhibition is 31.1% (active).

Turning to `COc1ccc(CCNCc2c(-c3ccccc3)n(C)c3ccccc23)cc1`, the inhibition was 45.6% (active).

For `CC(=O)c1ccc(N2CCN(C(=O)c3ccc(Cl)c(S(=O)(=O)NC4CC4)c3)CC2)c(F)c1`, the inhibition is 8.05% (inactive).

As to `CC(CCc1ccc(O)cc1)NCc1ccc(Cl)cc1Cl` (configuration not stated), the inhibition is 57% (active).

Regarding `c1ccc(-c2ccccc2OCCN2CCCCC2)cc1`, the inhibition is 26.6% (inactive).

For `CCCCSc1nc2ccccc2[nH]1`, the inhibition is 22.4% (inactive).

Consider `C/C=C/c1ccc(OCCCCN2CCC(C)CC2)c(OC)c1`, for which the inhibition is 45.6% (active).

Consider `Cc1ccc(NC(=S)NC(=O)/C=C/c2ccc(Cl)cc2)cc1`, for which the inhibition is -2.32% (inactive).

For `COC(=O)c1ccc(NC(=O)C(C)N2C(=O)c3ccccc3C2=O)cc1` (configuration not stated), the inhibition is 4.17% (inactive).

Take `O=C(CN1CCN(c2ccccc2O)CC1)NC(=O)NCc1ccccc1`: the inhibition is -6.15% (inactive).

For `O=C(C(NS(=O)(=O)c1cccc2nsnc12)c1ccccc1)N1CCN(c2ccccc2)CC1` (configuration not stated), the inhibition is 1.2% (inactive).

Turning to `Cc1ccc(-c2csc(NC(=O)C3=COCCO3)n2)cc1C`, the inhibition was 1.39% (inactive).

On to `O=C(COC(=O)CCCN1C(=O)c2cccc3cccc(c23)C1=O)NC1CCS(=O)(=O)C1` (configuration not stated), for which the inhibition is 1.37% (inactive).

With `COc1ccc(C2CC(c3cccs3)=NN2C(=O)CSc2nnc(N)s2)cc1OC` (configuration not stated), the inhibition is -3.75% (inactive).

As to `CCCc1[nH]nc2c1C(c1ccc(OC)c(Cn3nc(C)c(Br)c3C)c1)C(C#N)=C(N)O2` (configuration not stated), the inhibition was -23.9% (inactive).

As for `O=C(CO/N=C/c1ccc(OC(F)F)cc1)NCc1ccc(F)cc1`, the inhibition is 4.16% (inactive).

Turning to `O=C(CNS(=O)(=O)c1ccc2c(c1)OCCCO2)N1CCN(c2ccc(F)cc2)CC1`, the inhibition is -12.5% (inactive).

On to `O=C(NCCC1CCCCN1S(=O)(=O)c1cccs1)C(=O)Nc1ccc(F)cc1F` (configuration not stated), for which the inhibition is 7.7% (inactive).

As to `O=C(COC(=O)c1cc(=O)[nH]c2ccccc12)NCc1cccc(Cl)c1`, the inhibition was -19.7% (inactive).

`O=C(CN1C(=O)COc2ccccc21)NCCN1CCc2ccccc2C1`: the inhibition was 9.13% (inactive).

With `CC(OC(=O)c1ccc(S(=O)(=O)N2CCOCC2)cc1)c1ccccc1` (configuration not stated), the inhibition is -6.07% (inactive).

Take `CCOC(=O)N1CCN(C(=O)c2ccccc2N(Cc2ccccc2)S(=O)(=O)c2ccc(OC)cc2)CC1`: the inhibition was -13.3% (inactive).

As for `Cc1c(NC(=S)Nc2ccccc2)c(=O)n(-c2ccccc2)n1C`, the inhibition was -10.1% (inactive).

Take `CCc1ccccc1NC(=O)CN(C)C(=O)c1cc(C2CC2)nn1-c1ccccc1`: the inhibition was 2.39% (inactive).

Consider `C=CCN(c1ccc(C(=O)Nc2cc(C)cc(C)c2)cc1)S(C)(=O)=O`, for which the inhibition is -5.69% (inactive).

`Cc1nn(CCOc2ccccc2)c(=O)n1-c1ccccc1F`: the inhibition was 4.74% (inactive).

With `OC(COCC1COc2ccccc2O1)CN1CCN(c2ccc(F)cc2)CC1` (configuration not stated), the inhibition is 2.02% (inactive).

Regarding `COc1ccc(-n2nnnc2SCC(=O)NCc2cccs2)cc1`, the inhibition was -2.89% (inactive).

As for `O=C(CCC(=O)c1cccs1)NCc1ccccc1`, the inhibition was 34.9% (active).

Consider `CCOC(=O)N1CCN(c2c(NCCN3CCN(c4ccccc4F)CC3)c(=O)c2=O)CC1`, for which the inhibition was -8.27% (inactive).

Turning to `Nc1cc(N)nc(SCC(=O)Nc2cccc(S(=O)(=O)N3CCCCC3)c2)n1`, the inhibition was 3.49% (inactive).

As to `CCCn1nc(C(=O)Nc2ccc3nc(C)sc3c2)c2ccccc2c1=O`, the inhibition is 31% (active).

On to `CSc1ccccc1NC(=O)COC(=O)CCCOc1ccc(C)cc1`, for which the inhibition was 5.07% (inactive).

`O=C(CCc1ccccc1)Nc1ncc([N+](=O)[O-])s1`: the inhibition was -6.9% (inactive).

As to `CCCn1nc(C(=O)NNC(=O)CSCC(=O)Nc2cc(C)on2)c2ccccc2c1=O`, the inhibition was 5.99% (inactive).

For `CC(C)C(NC(=O)c1c(F)cccc1F)C(=O)NCc1ccncc1` (configuration not stated), the inhibition is -6.22% (inactive).

Take `COc1ccc(-c2nc3ccccc3c(=O)n2CCc2ccc(O)cc2)cc1`: the inhibition was -13.4% (inactive).

On to `Cc1ccc(NC(=O)COC(=O)CN2CCCCCC2=O)c(C)c1`, for which the inhibition was -4.24% (inactive).

Consider `O=S(=O)(c1ccc(Br)cc1)c1nc(-c2ccccc2)oc1N1CCOCC1`, for which the inhibition was 15.8% (inactive).

For `COc1ccc(NC(=O)CN(C)C(=O)c2cc(C3CC3)nn2-c2ccccc2)cc1`, the inhibition was 39.5% (active).

Take `O=C(NNC(=S)Nc1ccc(Br)cc1Cl)c1ccco1`: the inhibition was 0.194% (inactive).

Take `Cc1ccc(S(=O)(=O)Nc2nc3ccccc3s2)cc1[N+](=O)[O-]`: the inhibition was -1.44% (inactive).

As for `Cc1ccc(S(=O)(=O)N(C)CC(=O)OCC(=O)N2CC(=O)Nc3ccccc32)cc1`, the inhibition was 36.8% (active).

On to `COc1cc(OC)cc(-c2c(-c3ccc(F)cc3)c3cc(-c4ccc5cc[nH]c5c4)ccc3n2C)c1`, for which the inhibition was 3.65% (inactive).

Regarding `CC(C)Oc1ccc(C(=O)NCC(=O)Nc2ccc3c(c2)CCC3)cc1`, the inhibition is -1.68% (inactive).

Take `Cc1ccc(C2C3=C(Nc4[nH]n(-c5ccccc5)c(=O)c42)c2ccccc2C3=O)cc1` (configuration not stated): the inhibition is -28.5% (inactive).

In the case of `CCc1cccc(C)c1NC(=O)COC(=O)CC1CCCC1`, the inhibition was -13.9% (inactive).

For the compound `CCC(C)(C)NC(=O)/C=C/c1cc(OC)c(OC)c(S(=O)(=O)N2CCc3ccccc32)c1`, the inhibition is 40.9% (active).

For `O=C(CCCCCn1c(=O)[nH]c2ccccc2c1=O)NCCc1c[nH]c2ccccc12`, the inhibition is 39.1% (active).

Turning to `NS(=O)(=O)c1ccc(CNC(=O)c2cccc(Oc3ccccc3)c2)cc1`, the inhibition was 9.32% (inactive).

For `COc1ccc(NC(=O)c2cn(-c3ccccc3)nc2SC)cc1`, the inhibition is 60.7% (active).

The record behind these values is PubChem BioAssay AID485344 (National Center for Advancing Translational Sciences (NCATS), 2010).
